Results: PubChem BioAssay (NCATS)
Records with an inconclusive call do not appear. Calls of active or inactive are those of the source. Unless noted, the call rests on the fitted dose curve; in most records, active means well fitted curve in the direction sought with a large enough effect; inconclusive means small, poorly fitted or top-dose-only effect, or another doubt; inactive means no such curve, though single readings can be large; an effect the other way counts as inactive or inconclusive.

Tests used:
[1] = target: Cytochrome P450 2C9 (Homo sapiens) (UniProt P11712); assay: Cytochrome P450 family 2 subfamily C member 9 (CYP2C9) small molecule antagonists: luciferase biochemical (cell-free) qHTS assay (AID 1645842; active means well fitted curve in the direction sought with a large enough effect in the repeat runs; an effect the other way counts as inactive or inconclusive; further: nearly all actives have a fitted effect of over 55% in size; further: potency means the concentration at half of the fitted maximal effect)
Sequence of Cytochrome P450 2C9 (Homo sapiens) (P11712 whole entry, looked up): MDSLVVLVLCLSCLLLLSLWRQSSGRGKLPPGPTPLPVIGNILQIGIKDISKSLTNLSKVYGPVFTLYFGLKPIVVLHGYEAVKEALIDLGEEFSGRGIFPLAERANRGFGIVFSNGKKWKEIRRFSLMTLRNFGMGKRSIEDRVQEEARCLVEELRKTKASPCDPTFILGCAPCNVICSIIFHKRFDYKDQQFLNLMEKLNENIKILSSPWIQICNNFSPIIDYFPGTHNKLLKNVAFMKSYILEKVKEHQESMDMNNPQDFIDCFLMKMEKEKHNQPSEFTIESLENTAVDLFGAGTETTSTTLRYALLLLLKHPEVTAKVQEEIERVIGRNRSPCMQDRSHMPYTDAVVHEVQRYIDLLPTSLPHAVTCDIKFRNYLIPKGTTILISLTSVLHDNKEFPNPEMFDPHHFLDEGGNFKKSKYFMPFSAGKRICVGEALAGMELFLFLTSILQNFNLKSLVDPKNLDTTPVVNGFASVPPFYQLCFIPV
Method in brief: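 Luminescence, after 20 min with luciferin detection reagent, reflected CYP2C9 turnover during a 1 h NADPH-driven reaction at 37C. Enzyme-substrate mix contained 0.4% bovine serum albumin and was preincubated with compound 10 min at room temperature.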

[2] = target: Bile acid receptor (Homo sapiens) (UniProt Q96RI1); assay: qHTS assay for small molecule antagonists of farnesoid X receptor signaling (AID 588526; calls by dose curve; further: on the % scale 0 is the no-effect control and ±100 the full control effect)
Sequence of Bile acid receptor (Homo sapiens) (Q96RI1 whole entry, looked up): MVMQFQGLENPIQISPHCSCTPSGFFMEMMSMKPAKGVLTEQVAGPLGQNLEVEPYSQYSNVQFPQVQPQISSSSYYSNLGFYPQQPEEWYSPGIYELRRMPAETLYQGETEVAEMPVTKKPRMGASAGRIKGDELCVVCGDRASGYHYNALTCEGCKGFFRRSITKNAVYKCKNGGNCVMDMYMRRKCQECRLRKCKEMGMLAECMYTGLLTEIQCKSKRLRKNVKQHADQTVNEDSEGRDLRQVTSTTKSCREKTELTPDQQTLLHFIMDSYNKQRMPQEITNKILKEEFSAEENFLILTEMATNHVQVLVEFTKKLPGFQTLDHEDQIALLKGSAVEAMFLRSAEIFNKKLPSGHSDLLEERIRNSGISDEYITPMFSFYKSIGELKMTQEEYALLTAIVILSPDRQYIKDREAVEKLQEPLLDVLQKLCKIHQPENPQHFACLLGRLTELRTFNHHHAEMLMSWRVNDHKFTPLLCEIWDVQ
Method in brief: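 Antagonist mode: titrated compounds tested against chenodeoxycholic acid stimulation (normalized to 50 uM CDCA and DMSO) in GeneBLAzer HEK293T cells for 16 h. Beta-lactamase read by CCF4 fluorescence; IC50 from Hill fits.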

[3] = target: Glucocorticoid receptor (Homo sapiens) (UniProt P04150); assay: qHTS assay for small molecule agonists of glucocorticoid receptor signaling (AID 588532; active means well fitted curve in the direction sought with a large enough effect in the signal ratio, with a control signal flat; the % refers to the signal ratio;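 further: 100% = dexamethasone at 0.1 µM and 0% = DMSO only wells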); conditions: HeLa MMTV-bla, beta-lactamase ratio, agonist, 18 h; stronger effect = higher value; percent of dexamethasone control, DMSO zero
Sequence of Glucocorticoid receptor (Homo sapiens) (P04150 whole entry, looked up): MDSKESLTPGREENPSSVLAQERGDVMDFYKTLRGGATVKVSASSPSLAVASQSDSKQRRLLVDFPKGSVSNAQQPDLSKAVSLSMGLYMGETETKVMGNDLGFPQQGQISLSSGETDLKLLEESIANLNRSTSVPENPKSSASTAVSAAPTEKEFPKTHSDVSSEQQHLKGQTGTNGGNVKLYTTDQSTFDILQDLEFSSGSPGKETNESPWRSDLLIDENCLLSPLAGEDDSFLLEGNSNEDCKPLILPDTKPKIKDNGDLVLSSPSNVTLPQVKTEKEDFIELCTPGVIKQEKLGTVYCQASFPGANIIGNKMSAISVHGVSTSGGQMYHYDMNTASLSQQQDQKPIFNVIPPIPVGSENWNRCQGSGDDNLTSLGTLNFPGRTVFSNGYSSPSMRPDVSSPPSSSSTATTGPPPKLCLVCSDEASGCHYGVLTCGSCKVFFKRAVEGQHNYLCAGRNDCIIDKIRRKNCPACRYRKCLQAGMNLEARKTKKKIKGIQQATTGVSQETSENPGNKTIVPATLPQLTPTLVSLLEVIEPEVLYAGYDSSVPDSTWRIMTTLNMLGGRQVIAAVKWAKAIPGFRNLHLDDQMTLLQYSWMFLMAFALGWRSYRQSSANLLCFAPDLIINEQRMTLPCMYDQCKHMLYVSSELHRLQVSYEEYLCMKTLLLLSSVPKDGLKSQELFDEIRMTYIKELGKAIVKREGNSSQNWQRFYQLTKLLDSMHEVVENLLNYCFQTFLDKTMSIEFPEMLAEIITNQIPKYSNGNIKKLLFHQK
Method in brief: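 Cells were plated and rested 3-5 h at 37 C, compounds were added in titration and incubated 18 h, then CCF4 substrate was loaded for 2 h at RT before reading blue/green fluorescence. EC50 came from Hill-equation fitting.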

[4] = qHTS assay for small molecule antagonists of peroxisome proliferator-activated receptor delta signaling (AID 588535; active means well fitted inhibition curve with a large enough effect in the signal ratio, with a control signal flat, not every such curve was filed as active; the % refers to the signal ratio;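 on max response: cells co-treated with a PPAR-delta agonist as stimulator during compound exposure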); conditions: HEK293T PPARd-UAS-bla, beta-lactamase FRET ratio, 18 h; 460 nm channel
Method in brief: (§1)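 Cells were seeded at 4000 per well in assay medium containing 2% charcoal/dextran FBS and held 5 hrs at 37 C. Compounds were then added for 18 hrs. CCF4 substrate was applied for 2 hrs at room temperature before fluorescence reading.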

[5] = target: Peroxisome proliferator-activated receptor delta (Homo sapiens) (UniProt Q03181); assay: as above
Sequence of Peroxisome proliferator-activated receptor delta (Homo sapiens) (Q03181 whole entry, looked up): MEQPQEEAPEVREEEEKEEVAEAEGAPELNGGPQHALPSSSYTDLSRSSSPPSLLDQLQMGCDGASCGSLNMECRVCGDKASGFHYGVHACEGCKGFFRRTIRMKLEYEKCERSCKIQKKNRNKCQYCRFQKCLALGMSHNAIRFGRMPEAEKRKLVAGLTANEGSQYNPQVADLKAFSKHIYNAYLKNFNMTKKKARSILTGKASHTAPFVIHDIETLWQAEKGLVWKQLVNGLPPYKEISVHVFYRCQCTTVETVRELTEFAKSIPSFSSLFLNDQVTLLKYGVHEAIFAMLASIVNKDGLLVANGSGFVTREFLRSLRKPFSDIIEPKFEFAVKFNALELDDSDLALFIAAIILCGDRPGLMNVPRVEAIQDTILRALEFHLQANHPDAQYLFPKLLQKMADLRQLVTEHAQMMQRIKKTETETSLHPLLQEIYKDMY
Method in brief: as §1

[6] = target: Peroxisome proliferator-activated receptor gamma (Homo sapiens) (UniProt P37231); assay: qHTS assay for small molecule antagonists of peroxisome proliferator-activated receptor gamma signaling (AID 588537; active means well fitted inhibition curve with a large enough effect in the signal ratio, with a control signal flat, not every such curve was filed as active; the % refers to the signal ratio;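 further: reporter cells co-stimulated with 50 nM rosiglitazone agonist during compound treatment; % of control where 0% means no effect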)
Sequence of Peroxisome proliferator-activated receptor gamma (Homo sapiens) (P37231 whole entry, looked up): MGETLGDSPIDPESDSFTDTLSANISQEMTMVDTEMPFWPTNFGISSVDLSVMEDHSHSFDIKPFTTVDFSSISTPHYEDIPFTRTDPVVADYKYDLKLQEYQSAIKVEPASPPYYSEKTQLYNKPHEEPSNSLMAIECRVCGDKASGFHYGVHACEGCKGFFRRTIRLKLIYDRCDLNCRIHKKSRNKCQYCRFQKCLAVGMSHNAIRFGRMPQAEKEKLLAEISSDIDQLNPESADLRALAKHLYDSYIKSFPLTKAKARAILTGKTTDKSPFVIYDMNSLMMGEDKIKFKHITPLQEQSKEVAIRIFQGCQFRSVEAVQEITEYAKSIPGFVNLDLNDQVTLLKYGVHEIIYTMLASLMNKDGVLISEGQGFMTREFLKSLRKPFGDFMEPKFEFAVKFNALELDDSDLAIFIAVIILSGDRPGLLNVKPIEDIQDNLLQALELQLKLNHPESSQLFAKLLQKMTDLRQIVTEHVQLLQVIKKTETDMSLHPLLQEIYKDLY
Method in brief: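 Step one: plate 3000 HEK293 UAS-bla cells per well in medium with 1% stripped serum and hold 6-6.5 h at 37 C. Step two: add compound and 50 nM agonist for 16 h. Step three: CCF4 loading, fluorescence read.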

[7] = target: Vitamin D3 receptor (Homo sapiens) (UniProt P11473); assay: qHTS assay for small molecule antagonists of vitamin D receptor signaling (AID 588541; calls by dose curve;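 further: receptor activated by calcitriol during compound treatment; series mostly up to about 77 µM; on the % scale 0 is the no-effect control and ±100 the full control effect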)
Sequence of Vitamin D3 receptor (Homo sapiens) (P11473 whole entry, looked up): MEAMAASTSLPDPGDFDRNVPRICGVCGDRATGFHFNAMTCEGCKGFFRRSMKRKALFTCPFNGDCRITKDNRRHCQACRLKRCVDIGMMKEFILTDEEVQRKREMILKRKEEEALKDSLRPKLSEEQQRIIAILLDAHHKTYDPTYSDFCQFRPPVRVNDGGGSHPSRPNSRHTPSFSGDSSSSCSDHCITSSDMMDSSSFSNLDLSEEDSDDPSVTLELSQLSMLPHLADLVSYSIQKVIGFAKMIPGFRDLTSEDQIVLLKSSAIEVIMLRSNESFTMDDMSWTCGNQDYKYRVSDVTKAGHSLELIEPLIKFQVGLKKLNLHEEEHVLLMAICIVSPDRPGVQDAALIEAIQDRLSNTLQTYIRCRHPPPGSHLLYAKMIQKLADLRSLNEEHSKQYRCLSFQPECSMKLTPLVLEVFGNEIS
Method in brief: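 VDR-UAS-bla HEK293T cells in 2% charcoal-stripped FBS were stimulated with 1-alpha,25-dihydroxyvitamin D3 (3 nM final) plus compound for 16 h at 37 C. The beta-lactamase CCF4 readout was normalized to 50 nM agonist and DMSO, and Hill fits gave IC50.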

[8] = target: Vitamin D3 receptor (Homo sapiens) (UniProt P11473); assay: qHTS assay for small molecule agonists of vitamin D receptor signaling (AID 588543; calls by dose curve;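 further: 0% = DMSO basal and 100% = reference agonist control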)
Method in brief: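 VDR-UAS-bla HEK293T cells, 2000/well, 2% charcoal-stripped FBS; compound titration 16 h at 37 C; CCF4 beta-lactamase ratio read. Normalized to 50 nM 1-alpha,25-dihydroxyvitamin D3 (100%) and DMSO; Hill fit gives EC50, efficacy.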

[9] = qHTS assay for small molecule agonists of retinoid X receptor alpha signaling (AID 588544; calls by dose curve;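 on activation: 0% = DMSO basal wells and 100% = reference agonist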); conditions: HEK293T RXRa-UAS-bla, beta-lactamase reporter, 18 h; 530 nm emission
[10] = target: Retinoic acid receptor RXR-alpha (Homo sapiens) (UniProt P19793); assay: as above
Sequence of Retinoic acid receptor RXR-alpha (Homo sapiens) (P19793 whole entry, looked up): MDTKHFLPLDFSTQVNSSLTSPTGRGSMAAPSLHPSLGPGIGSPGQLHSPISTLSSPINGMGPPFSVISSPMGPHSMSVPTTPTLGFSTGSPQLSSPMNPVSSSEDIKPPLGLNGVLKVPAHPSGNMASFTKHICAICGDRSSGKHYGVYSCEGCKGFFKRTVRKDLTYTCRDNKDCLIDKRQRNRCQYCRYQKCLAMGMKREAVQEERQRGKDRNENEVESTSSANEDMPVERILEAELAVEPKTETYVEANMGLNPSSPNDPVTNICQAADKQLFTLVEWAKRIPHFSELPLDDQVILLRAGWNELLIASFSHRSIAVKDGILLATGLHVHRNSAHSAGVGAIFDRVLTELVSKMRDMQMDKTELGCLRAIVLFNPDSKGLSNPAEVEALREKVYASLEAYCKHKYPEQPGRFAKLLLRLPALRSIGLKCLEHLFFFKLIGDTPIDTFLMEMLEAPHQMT

[11] = target: Thyroid hormone receptor beta (Homo sapiens) (UniProt P10828); assay: qHTS assay for small molecule agonists of thyroid hormone receptor beta signaling (AID 588545; calls by dose curve;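 further: 0% = DMSO only and 100% = 10 nM T3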)
Sequence of Thyroid hormone receptor beta (Homo sapiens) (P10828 whole entry, looked up): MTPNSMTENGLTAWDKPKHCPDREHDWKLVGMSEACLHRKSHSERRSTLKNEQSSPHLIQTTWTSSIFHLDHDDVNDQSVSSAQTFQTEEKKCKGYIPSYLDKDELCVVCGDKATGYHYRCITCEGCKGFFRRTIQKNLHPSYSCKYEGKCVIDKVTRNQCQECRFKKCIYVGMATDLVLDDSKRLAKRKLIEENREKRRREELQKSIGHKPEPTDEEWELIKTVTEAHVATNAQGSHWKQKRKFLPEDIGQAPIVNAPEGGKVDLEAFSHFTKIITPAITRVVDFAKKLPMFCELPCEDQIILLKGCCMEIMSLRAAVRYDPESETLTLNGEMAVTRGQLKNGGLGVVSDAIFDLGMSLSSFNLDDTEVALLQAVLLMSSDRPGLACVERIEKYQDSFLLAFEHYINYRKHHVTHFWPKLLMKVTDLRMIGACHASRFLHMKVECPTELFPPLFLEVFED
Method in brief: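 TR-UAS-bla GripTite HEK 293 cells (2500/well, medium with 2% charcoal/dextran FBS) were treated in agonist mode for 18 h at 37 C, titrated. Beta-lactamase was read by CCF4 ratio after 2 h; normalized to 10 nM T3 (100%) and DMSO, Hill-fitted for EC50 and efficacy.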

[12] = target: Thyroid hormone receptor beta (Homo sapiens) (UniProt P10828); assay: qHTS assay for small molecule antagonists of thyroid hormone receptor beta signaling (AID 588547; active means well fitted inhibition curve with a large enough effect in the signal ratio, with a control signal flat, not every such curve was filed as active; the % refers to the signal ratio;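 further: cells stimulated with 0.4 nM T3 agonist during compound exposure; series mostly up to about 77 µM; on the % scale 0 is the no-effect control and ±100 the full control effect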); conditions: TR-UAS-bla HEK293, beta-lactamase ratio, antagonist mode, 18 h
Method in brief: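 TR-UAS-bla GripTite HEK293 cells in 2% charcoal/dextran FBS medium; compounds 0.59 nM to 92 uM with T3 at 0.4nM final, 18 h at 37 C. Beta-lactamase read by CCF4 fluorescence (460/530 nm); Hill fits gave IC50 and efficacy.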

[13] = target: Luciferin 4-monooxygenase (Photinus pyralis) (UniProt P08659); assay: Biochemical firefly luciferase enzyme assay for NPC (AID 624030);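 further: purified P. pyralis luciferase at 10 nM with luciferin and ATP substrate; series mostly up to about 59 µM; 0% = DMSO and -100% = full luciferase inhibition by PTC124 control; nearly all actives have a fitted effect of over 70% in size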
Sequence of Luciferin 4-monooxygenase (Photinus pyralis) (P08659 whole entry, looked up): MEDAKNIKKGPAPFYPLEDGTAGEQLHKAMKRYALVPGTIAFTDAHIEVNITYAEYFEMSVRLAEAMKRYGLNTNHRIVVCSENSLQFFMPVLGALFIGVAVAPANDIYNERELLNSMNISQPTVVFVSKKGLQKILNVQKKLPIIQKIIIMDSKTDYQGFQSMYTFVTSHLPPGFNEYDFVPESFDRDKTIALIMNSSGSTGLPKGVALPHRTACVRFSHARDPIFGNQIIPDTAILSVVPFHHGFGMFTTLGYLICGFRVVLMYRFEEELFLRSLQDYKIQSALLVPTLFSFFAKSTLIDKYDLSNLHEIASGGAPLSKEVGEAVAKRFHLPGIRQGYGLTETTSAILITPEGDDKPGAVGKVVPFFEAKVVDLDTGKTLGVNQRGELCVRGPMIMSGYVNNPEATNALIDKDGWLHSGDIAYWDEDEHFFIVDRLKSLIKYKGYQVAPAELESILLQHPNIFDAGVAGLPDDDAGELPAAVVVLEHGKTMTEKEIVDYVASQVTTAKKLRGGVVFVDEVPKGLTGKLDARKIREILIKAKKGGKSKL
Method in brief: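 Purified P. pyralis luciferase at 10 nM in 50 mM Tris Acetate (final), luminescence read within 5 minutes of enzyme addition to compounds. Activity normalised to PTC124 versus DMSO; concentration-response curves classed by r2, magnitude and activity.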

[14] = qHTS assay for small molecule agonists of the antioxidant response element (ARE) signaling pathway (AID 651741; active means well fitted activation curve with a large enough effect in the signal ratio; the % refers to the signal ratio; further: potency means the concentration at half of the fitted maximal effect)
Method in brief: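 HepG2 ARE-bla cells plated at 2,000 cells/well and incubated 5 h at 37 C/5% CO2 received 23 nL compound in DMSO. After 16 h at 37 C, LiveBLAzer B/G FRET substrate was applied for 2 h at room temperature and fluorescence read.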

[15] = qHTS assay for small molecule activators of the p53 signaling pathway (AID 651743; active means well fitted activation curve with a large enough effect in the signal ratio, not every such curve was filed as active; the % refers to the signal ratio; further: series mostly up to about 92 µM; % of control where 0% means no effect); conditions: HCT-116 p53RE-bla, beta-lactamase FRET ratio, 16 h; stronger effect = higher value
Method in brief: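 HCT-116 p53RE-bla, 4,000 cells/well; 5 h settle; cpd/DMSO 16 h, 37 C; LiveBLAzer B/G 2 h RT; fluorescence intensity.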

[16] = qHTS assay for environmental chemicals that activate the Aryl hydrocarbon Receptor (AhR) signaling pathway (AID 651777); conditions: 1A2-DRE human hepatoma cells, luciferase, 24 h; stronger effect = higher value; further: % of control where 0% means no effect; nearly all actives have a fitted effect of over 15% in size
Method in brief: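 1A2-DRE human hepatoma reporter line; 1,200 cells/well; cmpd or DMSO 24 h, 37 C/5% CO2; One-Glo 30 min RT; luciferase lum.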

[17] = target: Peroxisome proliferator-activated receptor alpha (Homo sapiens) (UniProt Q07869); assay: qHTS assay for small molecule agonists of the peroxisome proliferator-activated receptor alpha (PPARalpha) signaling pathway (AID 651778); conditions: PathHunter PPARalpha complementation, chemiluminescence, 6 h; stronger effect = higher value; further: % of control where 0% means no effect
Method in brief: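 Enzyme-fragment complementation assay in which ligand-bound PPARalpha translocates and forms an active enzyme that generates chemiluminescence. Cells were plated overnight, exposed to compound for 6 hr at 37 C, and then given detection reagent for 60 min at room temperature.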

[18] = qHTS assay for small molecule agonists of the antioxidant response element (ARE) signaling pathway measured by Nrf2-dependant transcriptional activity - cell viability counter screen (AID 720653; active means well fitted curve in the direction sought with a large enough effect in the repeat runs; an effect the other way counts as inactive or inconclusive; further: on the % scale 0 is the no-effect control and ±100 the full control effect); conditions: ARE-bla HepG2 viability, CellTiter-Glo ATP luminescence, 16 h; stronger effect = lower value
Method in brief: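 ARE-bla HepG2 cells treated with compounds for 16 h at 37C; this counter screen measures viability as intracellular ATP by CellTiter-Glo luminescence after 30 min at room temperature.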

[19] = qHTS Assay for Identifying Gametocytocidal Compounds (AID 743244);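 further: on the % scale 0 is the no-effect control and ±100 the full control effect; actives lower the fluorescent signal which means gametocytes are killed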; conditions: P. falciparum 3D7 stage III-V gametocytes, alamarBlue, 72 h; max response: stronger effect = lower value
Method in brief: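 Stage III-V P. falciparum 3D7 gametocytes, 20,000 per well, were exposed to compounds for 72 h at 37C, 5% CO2. AlamarBlue was then added for 24 h and viability was read as fluorescence at Ex 525/Em 598 nm.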

[20] = qHTS assay for cell viability of HEK293 cells (AID 743288); conditions: ATP luminescence (CellTiter-Glo), 18 h, stronger effect = lower value; further: on the % scale 0 is the no-effect control and ±100 the full control effect; nearly all actives have a fitted effect of over 50% in size
Method in brief: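 Parental HEK293 cells, 2,000 per well, preincubated at least 5 h at 37 C, then exposed to compounds in DMSO for 18 h at 37 C. Viability by CellTiter-Glo ATP luminescence after 30 min at room temperature.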

[21] = qHTS assay for cell viability of the p53RE-bla HCT-116 cell line (AID 743292); further: on the % scale 0 is the no-effect control and ±100 the full control effect; nearly all actives have a fitted effect of over 55% in size
Method in brief: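 HCT-116 p53RE-bla cells seeded 4,000/well; 5 h at 37 C; compound (DMSO) added; 16 h at 37 C; CellTiter-Glo added, 30 min RT; luminescence read.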

[22] = target: Nuclear receptor subfamily 1 group I member 2 (Rattus norvegicus) (UniProt Q9R1A7); assay: qHTS assay for small molecule activators of the rat pregnane X receptor (rPXR) signaling pathway (AID 651751; call rule not given here; further: 0% is about no effect); conditions: rPXR reporter cells, luciferase (One-Glo), 24 h

Cc1ccc(Cn2c(CN3CCC(C(=O)NCCc4ccccc4)CC3)cc3ccccc32)cc1
active: Potency [1] 2.13 µM

CCCOC(=O)c1cc(O)c(O)c(O)c1
14.7%: max response [9]
active: Potency [14] 9.69 µM
51.1%: max response [4]
inactive: outcome [2] | activation [3] -7.56% | outcome [5] | outcome [6] | outcome [7] | outcome [8] | outcome [10] | outcome [11] | activity change % (negative = inhibition) [12] 5.53% | Potency [13] | activation [15] -0.803% | activation [16] 4.88% | max response [17] 0.0423% | max response [18] -15.7% | max response [19] 14.7% | max response [20] -23.3% | outcome [21] | Potency [1] | max response [22] -2.93%
